Screens as filed in PubChem BioAssay.
Compounds with a hit are over-represented: about 7.8% of the library has one in this group of screens.
sEH act: activators of human soluble epoxide hydrolase; P34913; purified human sEH enzymatic activity, activator screen; activation, % at 2 µM; 91,000 compounds, 0.04% hits; AID 717; in the data active means activation above about 37%
Cav32 inh: inhibitors of human Cav3.2 T-type calcium channel; Cav3.2-expressing cells, Fluo-4 calcium fluorescence FDSS; active compounds read low; AID 449739; 100,000 compounds, 4% hits; B-score at 10 µM; O95180;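 active means single-dose well whose peak fluorescence ratio is a statistical outlier from its plate by either plate-standardised score or position-corrected B-score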
sEH inhibitor: soluble epoxide hydrolase (human) inhibition | P34913 | recombinant human sEH enzymatic activity assay | inhibition, % at 2 µM | 91,000 compounds, 0.34% hits | AID 707; in the data active means inhibition above about 80%
PostGolgi ctrl: growth of the yeast control strain, post-Golgi counter-screen; efflux-deficient yeast background strain, growth absorbance A615, 16 h; inhibition, % at 10 µM; 98,000 compounds, 5% hits; AID 738
PostGolgi yeast: growth inhibition of a yeast mutant, post-Golgi transport screen | post-Golgi transport phenotypic cell assay | inhibition, % at 10 µM | 98,000 compounds, 0.9% hits | AID 739;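 further: yeast cells grown in 1536-well plates; yeast grown about 18 h at 30C before absorbance read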
* hit, by the source's call; / = no result shown. Unless noted, no stated cut-off is given here; in the data, active means inhibition above about 30%; inactive means the rest.

SMILES	sEH act	Cav32 inh	sEH inhibitor	PostGolgi ctrl	PostGolgi yeast
Cc1ccc(S(=O)(=O)N(CC(=O)NCc2ccco2)Cc2ccccc2F)cc1	3	-1.4	-6	23	3
COc1cccc(-c2nc(N3CCCCC3C)c3ccccc3n2)c1O (stereo not given)	4	0.48	-5	75*	18
CCCCCCCCCCCC(=O)N/N=C/c1ccco1	5	-0.022	-4	11	16
Cc1cc(C)cc(OC(=O)CS(=O)c2ccc(C(F)(F)F)cc2[N+](=O)[O-])c1 (stereo not given)	7	1.1	-7	35*	13
Cc1[nH]nc2c1/C(=N/O)CC(c1ccccc1)C2 (stereo not given)	13	0.21	-12	-1	-1
O=C(Nc1nnc(C2CC2)o1)c1ccc(S(=O)(=O)N2CCCc3ccccc32)cc1	-10	/	14	3	33*
O=C(CSc1ccc2ccccc2c1)Nc1ccncc1	-13	/	15	92*	103*
O=C(CC1N=C2c3ccccc3N=C(SCc3ccc(Cl)cc3)N2C1=O)NCc1ccco1 (stereo not given)	4	-3.3	-4	37*	-3
Cc1ncc(C[n+]2csc(CCOC(=O)CC3C4CC5CC(C4)CC3C5)c2C)c(N)n1 (stereo not given)	2	-0.38	-1	12	2
O=C(NCc1ccccc1)c1ccc(-c2ccc(F)cc2)o1	-10	-3.4	8	31*	0
OC(CSc1c(Cl)cccc1Cl)CN1CCN(c2ccc(F)cc2)CC1 (stereo not given)	-2	-2.3	4	37*	20
CCC(=O)NCCC(c1ccco1)c1ccccc1OC (stereo not given)	0	0.88	-2	0	1
Cc1ccc(-c2cccc(NC(=O)C3C4C=CC(C4)C3C(=O)O)c2)o1 (stereo not given)	-7	1.2	9	10	24
c1ccc(Nc2ncnc3sc4c(c23)CCC4)cc1	4	-1.6	-1	6	-2
O=C(C1CCC1)N1CCc2cc(S(=O)(=O)NCc3ccccn3)ccc21	6	0.89	-9	2	-4
Cc1ccc(C(=O)Nc2ccccc2C(=O)N2CC3(C)CC2CC(C)(C)C3)cc1 (stereo not given)	-1	-5.9*	3	41*	2
COC(=O)c1cc(=O)n(Cc2cccs2)c(=NCc2cccs2)s1	3	-0.91	-4	31*	9
Cc1nnc(SCc2ccc(C(=O)O)cc2)s1	7	1.5	-8	6	2
CCOc1ccc(/C=C/[N+](=O)[O-])c2ccccc12	3	0.87	-4	81*	78*
COc1cccc(/C=N/NC(=O)c2cc(C34CC5CC(CC(C5)C3)C4)[nH]n2)c1	8	-2.9	-4	66*	-3
Cc1c(C(=O)NCC2CCCO2)oc2ccc(S(=O)(=O)N3CCCC3)cc12 (stereo not given)	/	0.93	/	10	-2
CCC(C)(C)NC(=O)C(c1cccnc1)N(CCOC)C(=O)Cn1nnc2ccccc21 (stereo not given)	12	0.41	-11	1	4
CC1=C(C(=O)OC2CCCC2)C(c2ccc(C)o2)C2=C(CC(c3cccs3)CC2=O)N1 (stereo not given)	-22	-5.9*	23	22	4
CN1CCN(c2ccccc2NC(=O)c2cc3ccccc3o2)CC1	0	0.72	-1	6	8
Cc1csc(Sc2ccc([N+](=O)[O-])cc2C(=O)OCC(=O)NC(=O)NC(C)(C)C)n1	-8	/	9	7	2
SMILES	sEH act	Cav32 inh	sEH inhibitor	PostGolgi ctrl	PostGolgi yeast
COc1ccc(Cn2nnc3c(=O)[nH]c(C(=O)NCCc4ccc(F)cc4)nc32)cc1OC	/	0.79	/	31*	1
O=C(CCC(=O)c1cccs1)OCC(=O)c1ccc(Cl)s1	/	-0.059	/	14	2
CCN(CC)CCN1C(=O)C(=O)/C(=C(/O)c2ccc(OC)cc2)C1c1ccco1 (stereo not given)	2	/	-1	-3	15
CC(C)COC(=O)c1cc(-c2ccc(/C=N/n3cnnc3)o2)ccc1Cl	-3	-0.33	6	36*	5
CC(C)(C)C1CCC2(CC1)C(C#N)=C(SCC(=O)Nc1ccccc1)NC(=O)C2C#N (stereo not given)	/	-6.7*	/	18	-3
O=[N+]([O-])c1nn(-c2ccc3c(c2)OCCO3)n(O)c1=Nc1ccc(Cl)cc1	8	-2.2	-7	57*	40*
O=C(Nc1ccc(S(=O)(=O)N2CCCCCC2)cc1)C1CCCO1 (stereo not given)	-6	1.4	6	15	/
CCOC(=O)c1c(C)nc2sc(C(=O)Nc3ccc(OC)cc3)c(N)c2c1-c1ccc(OC)cc1	12	-4.8*	-12	15	-4
O=C(CS(=O)(=O)c1c[nH]c2ccccc12)NC1CCCCC1	-2	0.91	3	1	4
Cc1ccc2nc(-c3ccc(NS(C)(=O)=O)cc3)cc(-c3ccccc3)c2c1	-12	-0.066	14	58*	12
CC1=C(C(=O)OC2CCCCCC2)C(c2ccc(C)o2)C2=C(CCCC2=O)N1 (stereo not given)	/	/	/	15	0
O=C1N(c2ccccc2)C2CS(=O)(=O)CC2N1c1ccc(Br)cc1 (stereo not given)	-8	-2.4*	7	2	3
